Screening data as filed in PubChem BioAssay.
HT1080-NT tox – qHTS for induction of synthetic lethality in tumor cells producing 2HG: qHTS for the HT-1080-NT fibrosarcoma cell line; 360,000 tested, 1.6% active; Potency, µM (titrated, usually from 46.1 µM), for inactives: at the top dose activity, negative = less viability, usual class: cytotoxic; AID 686970, 2013; HT-1080-NT fibrosarcoma viability, CellTiter-Glo ATP luminescence, 48 h;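 note: NT is the 2HG producing partner of a matched IDH1 knockdown line; 0% = DMSO-treated cells and -100% = media-only wells without cells; nearly all actives have a fitted effect of over 55% in size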
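A 48-hour cytotoxicity screen used HT-1080-NT cells plated 2 hours before compound delivery. ATP-based CellTiter-Glo luminescence measured viability, normalized to DMSO and no-cell controls.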
KB-V1 cytotox – qHTS assay for MDR1-selective chemotherapeutics: Primary screen using the drug-selected MDR subline cells KB-V1; Potency, µM (doses to about 46.1 µM), hits mostly cytotoxic; KB-V1 MDR cells viability, CellTiter-Glo, 72 h; 400,000 tested, 3.4% active; note: % is set by controls: 0 for no effect and ±100 for the full control effect; nearly all actives have a fitted effect of over 60% in size
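Potencies derive from concentration-effect curves fitted to normalized luminescence (CellTiter-Glo) of KB-V1 cells treated for 72 h at 37 degrees C in phenol-red-free DMEM containing 10% FBS.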
SW480 rerep – A quantitative high throughput screen for small molecules that induce DNA re-replication in SW480 colon adenocarcinoma cells | 340,000 tested, 1.8% active | Potency, µM (doses to about 46.1 µM), for inactives: top-dose re-replication activation, actives largely listed as activators | SW480 DNA re-replication, Hoechst DNA content imaging, 48 h | AID 624297, 2012; note: % of control where 0% means no effect; nearly all actives have a fitted effect of over 55% in size
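Readout is total intensity of Hoechst-stained nuclei, excited at 405 nm and collected at 500-530 nm. Compound treatment lasted 48 hr at 37 C in 5% CO2 before staining.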
HT1080 IDH1KD tx – qHTS for induction of synthetic lethality in tumor cells producing 2HG: qHTS for the HT-1080-IDH1KD cell line; Potency, µM (series often up to 46.1 µM), for inactives: top-dose activity, negative = toxicity, usual class: cytotoxic; 360,000 tested, 2% active; HT-1080 IDH1 knockdown viability, ATP luminescence, 48 h;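 note: 0% = DMSO wells and -100% = cell-free medium wells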
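After a 2 h attachment period, IDH1KD HT-1080 cells took pin-transferred compound for 48 h at 37 °C; ATP-based luminescence after 10 min room-temperature reagent incubation reported viability.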
KB-3-1 tox – qHTS assay for MDR1-selective chemotherapeutics: Primary screen using the parental adenocarcinoma cell KB-3-1; KB-3-1 viability, CellTiter-Glo ATP luminescence, 72 h; Potency, µM (highest dose often 46.1 µM), usual class: cytotoxic; 400,000 tested, 1.4% active; AID 1347075, 2019; note: % is set by controls: 0 for no effect and ±100 for the full control effect; nearly all actives have a fitted effect of over 60% in size
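Viability of parental KB-3-1 cells, measured by CellTiter-Glo luminescence, followed a 72 h incubation at 37 °C with pinned compounds in phenol-red-free DMEM containing 10% FBS.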
MCF10A rerep – A quantitative high throughput screen for small molecules that induce DNA re-replication in MCF 10a normal breast cells; MCF 10A DNA re-replication, Hoechst nuclear intensity, 48 h; Potency, µM (highest dose often 46.1 µM), without a hit: at the highest dose activity, positive = re-replication, usual class: activators; 350,000 tested, 2.9% active; note: % of control where 0% means no effect; nearly all actives have a fitted effect of over 50% in size
* marks the source's active call; other numbers are inactive results; i = inactive; ? = inconclusive; · = no result shown; [ ] = dose if it differs, or a comment. A selection: hits, their analogues and other compounds. The true share with any hit is near 8%. Calls come from the whole dose curve; as a rule, active = well fitted curve in the direction sought with a large enough effect; inconclusive = small, poorly fitted or top-dose-only effect, or another doubt; inactive = no such curve, though single readings can be large; an effect the other way counts as inactive or inconclusive. Potency is the fitted concentration of half-maximal effect.

SMILES	HT1080-NT tox	KB-V1 cytotox	SW480 rerep	HT1080 IDH1KD tx	KB-3-1 tox	MCF10A rerep
COc1cccc(CNC(=O)CN2C(=O)N(c3ccc(C)cc3C)S(=O)(=O)c3ccccc32)c1OC	·	i	·	·	i	·
CCOc1ccc(C(=O)CC(Sc2ccc(C)cc2)C(=O)O)cc1 (centres undefined)	-20%	i	?	?	i	?
CCOC(=O)c1ccc(NC(=O)c2cccc3c2C(=O)N(CC2CCCO2)C3)cc1 (centres undefined)	0%	i	-4%	-6%	i	9%
Cc1ccc2c(c1)c1c(c(=O)n(Cc3ccccc3)c(=O)n1Cc1ccccc1F)n2C	·	i	·	·	i	·
OC(Cc1ccccc1)c1ncc(-c2ccc3ccccc3c2)[nH]1 (centres undefined)	?	i	·	18µM*	i	·
Cc1cc(Cl)n2ncc(-c3ccccc3)c2n1	18µM*	i	-9%[9.22 µM]	?	i	?
COC(=O)c1sc(-c2ccc(C(C)(C)C)cc2)cc1NC(=O)COCC(=O)O	16µM*	i	-4%	21µM*	i	21µM*
CCn1c2ccccc2c2cc(NC(=O)c3cccc(OC)c3)ccc21	13µM*	?	7.9µM*	?	?	?
COc1ccc(-c2ccc(C#N)c(SCC(=O)OCc3ccccc3)n2)cc1OC	3%	i	?	-4%	i	9.2µM*
COc1cc(/C=C/c2nc3ccccc3c(=O)[nH]2)cc(OC)c1OC	?	i	3.3µM*	?	2.9µM*	18µM*
CC(C)(C)NCC(O)COc1ccccc1C(C)(C)C (centres undefined)	-27%	i	?	?	i	3%
CCOc1ccc(Nc2oc(-c3ccc(COc4ccc(C)cc4)o3)nc2C#N)cc1	·	i	·	·	i	·
c1ccc(-c2csc(N3CCOCC3)n2)cc1	25%	i	2%	-1%	i	10%
Cc1ccnc(N2C(=O)c3cccc4c([N+](=O)[O-])ccc(c34)C2=O)c1	5µM*	i	3.7µM*	2.8µM*	i	4.6µM*
CC(=O)c1c(C)oc2ccc(N(C(=O)Oc3ccccc3)S(=O)(=O)c3ccc(Cl)cc3)cc12	·	i	·	·	i	·
CCn1cc(C(=O)NCc2ccc(Cl)cc2)c(=O)c2cc(S(=O)(=O)N3CCc4ccccc4C3)ccc21	·	i	·	·	i	·
O=[N+]([O-])c1ccc(Sc2ccncn2)c([N+](=O)[O-])c1	18µM*	?	·	15µM*	12µM*	·
O=C(COC(=O)c1nc(Cl)c(Cl)c(Cl)c1Cl)NCc1ccccc1	-25%	i	16µM*	?	i	?
CCCCNC(=O)[C@@H]1CC=C[C@@H]2CCN(Cc3ccc(OC)c(OC)c3)C(=O)[C@@H]21	·	?	·	·	i	·
N#Cc1ccc(OCC(O)CN2CCN(CC(O)COc3ccc(C#N)cc3)CC2)cc1 (centres undefined)	8%	?	-5%	4%	i	18%
c1ccc(OCc2nnc3ccc(-c4ccccc4)nn23)cc1	·	i	·	·	i	·
COc1ccc(N2C(=O)C3C(C2=O)C(C(=O)c2ccc(Cl)cc2)N2CCCC32)cc1 (centres undefined)	13µM*	i	8.2µM*	18µM*	i	15µM*
Cc1ccc(C(=O)N2CCCCC2)cc1NC1=C(Cl)C(=O)N(Cc2ccccc2)C1=O	?	i	?	?	?	8.2µM*
Cc1cccc(N2CCN(C(=O)COc3ccc4ccc(=O)oc4c3)CC2)c1C	-22%	i	-4%	3%	i	-8%
CCN(c1cccc(C)c1)S(=O)(=O)c1ccc(-c2cc(C)no2)s1	?	?	-6%	?	4.6µM*	-6%
SMILES	HT1080-NT tox	KB-V1 cytotox	SW480 rerep	HT1080 IDH1KD tx	KB-3-1 tox	MCF10A rerep
O=C(O)c1cccc(N2C(=O)c3cccc4c(Cl)ccc(c34)C2=O)c1	-8%	i	?	-12%	i	21µM*
Cc1cc(C(=O)OCC(=O)NCc2ccco2)c(C)n1-c1ccc(F)cc1	?	1.3µM*	3.7µM*	?	?	2.1µM*
Oc1ccccc1-c1nc(NCCN2CCOCC2)c2ccccc2n1	21µM*	16µM*	?	21µM*	?	16%
CCOCCCNC(=O)/C(C#N)=C/c1ccc([N+](=O)[O-])o1	?	i	?	7.3µM*	i	5.2µM*
CCOC(=O)C1=C(N)Oc2cc(O)ccc2C1c1ccc([N+](=O)[O-])cc1 (centres undefined)	?	i	10%	?	i	?
CCOCCCN(Cc1ccco1)C(=O)c1cc2c(s1)-c1c(C)cccc1OC2	·	?	·	·	i	·
Cc1cc(C(=O)Nc2c(C)nn(Cc3ccc(F)cc3)c2C)on1	4%	i	-11%	2%	i	7%
CCCc1nc2ccc(Cl)cn2c1Cc1ccccc1OC	?	i	·	?	?	·
COc1cc(/C=N/Nc2nncn2N)ccc1OCc1c(C)no[n+]1[O-]	?	?	1%	?	i	18µM*
COc1ccc(C(=O)c2cn(Cc3ccccc3F)c3cc4c(cc3c2=O)OCO4)cc1	·	i	·	·	i	·
COc1ccccc1C(=O)Oc1c(Sc2ccccc2)c(C)nn1C(C)(C)C	·	i	·	·	i	·
O=C(Cc1cccc2ccccc12)NC(NC(=S)Nc1ccccc1Cl)C(Cl)(Cl)Cl (centres undefined)	-16%	?	-3%	-27%	i	?
